{"source": "PubChem BioAssay (NCATS)", "note": "Inconclusive results are not listed. Values without a mark were called inactive. Calls of active or inactive are those of the source. The call rests on the fitted dose curve; in most records, active means well fitted inhibition curve with a large enough effect; inconclusive means small, poorly fitted or top-dose-only effect; inactive means flat fitted curve, though single readings scatter. On the % scale 0 is the no-effect control and ±100 the full control effect; potency means the concentration at half of the fitted maximal effect."}
{"test": "P-glycoprotein substrates identified in KB-8-5-11 adenocarcinoma cell line, qHTS therapeutic library screen (AID 1346987); further: nearly all actives have a fitted effect of over 65% in size", "settings": "KB-8-5-11 (P-gp overexpressing) viability, CellTiter-Glo, 72 h; series mostly up to 44.5 µM; activity change, negative = cytotoxicity: at the top concentration", "procedure,_shortened": "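KB-8-5-11: colchicine-selected sub-line of KB-3-1 over-expressing P-gp; assay medium lacked colchicine. 72 h drug exposure at 37 degree C, CellTiter-Glo.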"}
{"smiles": "CC(C)[C@H]1CCC(CO)=C[C@@H]1/C=C(\\CO)C(=O)O", "activity change, negative = cytotoxicity": "8.69%"}
{"smiles": "CC1CCC2C(C(=O)O)=CC3CC(C)(C)CC132", "note": "(configuration not stated)", "activity change, negative = cytotoxicity": "2.88%"}
{"smiles": "CC1CCC2C(C)(C)C(O)CCC2(C)C12Cc1c(O)cc3c(c1O2)CN(C(CCC(N)=O)C(=O)O)C3=O", "note": "(configuration not stated)", "outcome": "inactive [at 17.3 µM]"}
{"smiles": "CC(C)(O)C1CCC2(C)C3C(O)C4C(C13)C42CO", "note": "(configuration not stated)", "outcome": "inactive"}
{"smiles": "C[C@]12CCC(=O)C=C1CC[C@@H]1[C@@H]2[C@@H](O)C[C@@]2(C)[C@H]1CC[C@]2(O)C(=O)COP(=O)(O)O", "activity change, negative = cytotoxicity": "-23.2%"}
{"smiles": "OCC1OC(Oc2cc(O)c3c(c2)OC(c2ccc(O)cc2)C(O)C3)C(O)C1O", "note": "(configuration not stated)", "outcome": "inactive [at 17.3 µM]"}
{"smiles": "CC1OC(OC2C(O)C(C(=O)O)OC(OC3CCC4(C)C(CCC5(C)C4C=CC4=C6CC(C)(C)CC(O)C6(C)CCC45C)C3(C)C)C2OC2OCC(O)C(O)C2O)C(O)C(O)C1O", "note": "(configuration not stated)", "outcome": "inactive [at 9.29 µM]"}
{"smiles": "O=C1[C@H](O[C@@H]2O[C@H](CO)[C@@H](O)[C@H](O)[C@H]2O)Oc2ccccc2N1O", "outcome": "inactive"}
{"smiles": "CC1CCC(=O)CC(O)C(O)CC(=O)O1", "note": "(configuration not stated)", "activity change, negative = cytotoxicity": "7.38%"}
{"smiles": "C[C@@H]1C/C=C/C=C\\C=C\\C=C\\[C@H](O[C@@H]2O[C@H](C)[C@@H](O)[C@H](N)[C@@H]2O)C[C@@H]2O[C@](O)(C[C@@H](O)C[C@H]3O[C@@H]3/C=C/C(=O)O1)C[C@H](O)[C@H]2C(=O)O", "outcome": "inactive [at 17.3 µM]"}
{"smiles": "C=CC1(C)CC(OC(=O)C(=C)C(O)COC(C)=O)C(C(=C)C(=O)OC)C(O)C1C(=C)CO", "note": "(configuration not stated)", "outcome": "inactive [at 17.3 µM]"}
{"smiles": "CCc1ccc2c(c1)N(CC(C)CN(C)C)c1ccccc1S2", "note": "(configuration not stated)", "Potency": "25.9 µM (active)"}
{"smiles": "CC(C)CC(=O)OC[C@H]1O[C@@](COC(=O)CC(C)C)(O[C@H]2O[C@H](CO)[C@@H](O)[C@H](O)[C@H]2OC(=O)CC(C)C)[C@@H](OC(=O)CC(C)C)[C@@H]1O", "outcome": "inactive [at 17.3 µM]"}
{"smiles": "COc1ccc(C(=O)O[C@H]2CC(C)=CC[C@@]3(C)[C@@H](OC(C)=O)C[C@@](O)(C(C)C)[C@H]23)cc1", "activity change, negative = cytotoxicity": "-2.94% [at 17.3 µM]"}
{"smiles": "C=C1CC2[C@]3(C)C(=C(O)C(=O)[C@@]2(C)[C@]2(C(=O)OC)C(=O)C(C)OC(=O)[C@@]12C)C(C)(C)C(=O)CC3O", "note": "(some centres not stated)", "activity change, negative = cytotoxicity": "-4.82% [at 17.3 µM]"}
{"smiles": "CO[C@@H](Cc1ccc(OCCc2nc(-c3ccccc3)oc2C)c2ccsc12)C(=O)O", "outcome": "inactive"}
{"smiles": "COC(=O)C1=CO[C@@H](O[C@@H]2O[C@H](CO)[C@@H](O)[C@H](O)[C@H]2O)[C@@H]2[C@@](C)(O)[C@@H](O)C[C@]12O", "activity change, negative = cytotoxicity": "7.89% [at 17.3 µM]"}
{"smiles": "C=C1CC23CCC4[C@@](C)(CCC[C@@]4(C)C(=O)O)C2CCC1C3", "note": "(some centres not stated)", "activity change, negative = cytotoxicity": "1.4%"}
{"smiles": "C=C1[C@@H]2[C@H]3OC(=O)C(=C)[C@@H]3CC[C@@](C)(O)[C@@H]2C[C@@H]1O[C@@H]1O[C@H](CO)[C@@H](O)[C@H](O)[C@H]1O", "outcome": "inactive [at 17.3 µM]"}
{"smiles": "CO[C@@]12CC3[C@@H]([C@@H](O)[C@@H](OC(C)=O)C4[C@](C)(COC(C)=O)CCC[C@]34C)[C@@H](C)C1=CC(=O)O2", "note": "(some centres not stated)", "outcome": "inactive [at 17.3 µM]"}
{"smiles": "Cc1[nH]cnc1C1CCN(c2nc3cccc4c3n2CCC4=O)CC1", "outcome": "inactive"}
{"smiles": "O=C(NCc1ccc(OC(F)(F)F)cc1)C1c2ccccc2C(=O)N1C1CCOCC1", "note": "(configuration not stated)", "activity change, negative = cytotoxicity": "-12.7%"}
{"smiles": "C=C[C@H]1[C@H](O[C@@H]2O[C@H](CO)[C@@H](O)[C@H](O)[C@H]2O)OC=C(C(=O)OC)[C@H]1C[C@@H]1N[C@H](C(=O)O)Cc2c1[nH]c1ccccc21", "activity change, negative = cytotoxicity": "-2.55% [at 17.3 µM]"}
{"smiles": "COc1cc(/C=C/C(=O)OC2CC(C)=C(C(=O)O)/C2=C/CO[C@@H]2O[C@H](CO)[C@@H](O)[C@H](O)[C@H]2O)ccc1O", "note": "(some centres not stated)", "outcome": "inactive [at 17.3 µM]"}
{"smiles": "C=CC1(C)CC(O)C2(CCC3C(C)(C(=O)O)CCCC3(C)C2=O)C1", "note": "(configuration not stated)", "outcome": "inactive"}
{"smiles": "COc1cc2c(cc1OC)CN(C(=O)[C@@H](NCc1ccncc1)C(C)(C)C)CC2", "activity change, negative = cytotoxicity": "0.391%"}
{"smiles": "CCOC(=O)c1ccc(N(C)c2csc(-c3ccccc3)n2)cc1", "outcome": "inactive"}
{"smiles": "COc1cc([C@H]2OC[C@@H]3[C@@H](c4ccc(O[C@@H]5O[C@H](CO)[C@@H](O)[C@H](O)[C@H]5O)c(OC)c4)OC[C@]23O)ccc1O", "outcome": "inactive [at 17.3 µM]"}
{"smiles": "COc1cc(/C=C/C(=O)OC(C)(C)C(OC2OC(CO)C(O)C(O)C2O)C(=O)OCc2ccc(OC3OC(CO)C(O)C(O)C3O)cc2)ccc1O", "note": "(configuration not stated)", "outcome": "inactive [at 17.3 µM]"}
{"smiles": "COc1cc2c(Nc3ccc(Cl)c(Cl)c3F)ncnc2cc1OCC1C[C@@H]2CN(C)C[C@@H]2C1", "note": "(some centres not stated)", "Potency": "18.4 µM (active)"}
{"smiles": "CCOC(=O)[C@H]1O[C@@H]1C(=O)N[C@@H](CC(C)C)C(=O)NCCC(C)C", "outcome": "inactive"}
{"smiles": "C(#Cc1cccc(CN2CCOCC2)c1)CCN1CCCCC1", "activity change, negative = cytotoxicity": "6.02%"}
